Test results taken from PubChem BioAssay (NCATS).
Results filed as inconclusive are left out. Entries that show only a call come without a potency. Activity calls are given as the source filed them. Unless noted, calls come from the whole dose curve; as a rule, active = well fitted curve in the direction sought with a large enough effect; inconclusive = small, poorly fitted or top-dose-only effect, or another doubt; inactive = no such curve, though single readings can be large; an effect the other way counts as inactive or inconclusive.

Tests used:
[1] = target: Cytochrome P450 3A4 (Homo sapiens) (UniProt P08684); experiment: qHTS Assay for Inhibitors and Substrates of Cytochrome P450 3A4 (AID 884); details: recombinant CYP3A4, Luciferin-PPXE luminescence; series mostly up to 57.1 µM; note: nearly all actives have a fitted effect of over 50% in size
Method in brief: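 20 nM human CYP3A4 with 25 uM Luciferin-PPXE (at KM) in 200 mM KPO4, preincubated 10 min with compound; NADPH regeneration started a 60 min RT reaction. Luciferin detected by luminescence, normalized to 57 uM ketoconazole as full inhibition.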

[2] = Confirmation and Secondary Assay for Modulators of Hemoglobin Beta Chain Splicing at IVS2 654 locus (AID 910); details: HeLa EGFP-654 splicing reporter, GFP fluorescence, 48 h; series mostly up to 46.1 µM;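 note: HeLa cells stably carrying EGFP split by mutant beta-globin IVS2-654 intron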
Method in brief: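 HeLa cells stably expressing EGFP interrupted by β-globin IVS2-654 intron, seeded overnight in Opti-MEM/2% FCS, then treated 2 days at 37 °C. Restored splicing read as total peak GFP intensity per well by laser scanning cytometry (488 nm excitation, 500–520 nm emission); 500 nM antisense PNA as control.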

[3] = Confirmation and Secondary Assay for Modulators of Hemoglobin Beta Chain Splicing at IVS2 705 locus (AID 930); details: HeLa EGFP-705 splicing reporter, GFP fluorescence, 48 h; series mostly up to 46.1 µM;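 note: HeLa cells stably expressing the EGFP-705 splicing reporter; GFP fluorescence per well restored by corrected splicing of the IVS2-705 intron in EGFP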
Method in brief: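 Fluorescence gain (488 nm laser, 500-520 nm PMT) reflects restored correct splicing of a mutant IVS2-705 intron inside EGFP in stably transfected HeLa cells after 2-day compound treatment.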

[4] = qHTS Assay for Lipid Storage Modulators (AID 1519; calls by dose curve); details: Drosophila S3 cells, BODIPY lipid droplet/cell ratio, laser cytometry, cells loaded with oleic acid; for activity change, negative = inhibition: at 57.5 µM (top of the series)
Method in brief: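 Cells seeded at 5,000 per well were treated with compounds over a concentration series and loaded with oleic acid (400 uM, as added). Lipid droplet fluorescence (488 nm excitation, 500-530 nm channel) was read by laser-scanning cytometry and normalized to 20 uM Triacsin C.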

[5] = target: Ubiquitin carboxyl-terminal hydrolase 1 (Homo sapiens) (UniProt O94782); experiment: Inhibitors of USP1/UAF1: Pilot qHTS (AID 504865); details: purified USP1/UAF1, Ub-rhodamine cleavage fluorescence; series mostly up to 114 µM;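 note: rhodamine fluorescence freed from ubiquitin-rhodamine substrate followed over time; top concentration of the series differs between compounds; nearly all actives have a fitted effect of over 35% in size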
Method in brief: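 Enzyme-free wells gave the negative control, while test wells held 1nM USP1/UAF1 preincubated with compound for 15 min at room temperature. Ub-Rho at 150nM final started the reaction, and fluorescence at 480/540 nm was recorded kinetically.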

[6] = measured here: cell count channel max response
[7] = measured here: lipid channel max response

Sequence of Cytochrome P450 3A4 (Homo sapiens) (P08684 whole entry, looked up): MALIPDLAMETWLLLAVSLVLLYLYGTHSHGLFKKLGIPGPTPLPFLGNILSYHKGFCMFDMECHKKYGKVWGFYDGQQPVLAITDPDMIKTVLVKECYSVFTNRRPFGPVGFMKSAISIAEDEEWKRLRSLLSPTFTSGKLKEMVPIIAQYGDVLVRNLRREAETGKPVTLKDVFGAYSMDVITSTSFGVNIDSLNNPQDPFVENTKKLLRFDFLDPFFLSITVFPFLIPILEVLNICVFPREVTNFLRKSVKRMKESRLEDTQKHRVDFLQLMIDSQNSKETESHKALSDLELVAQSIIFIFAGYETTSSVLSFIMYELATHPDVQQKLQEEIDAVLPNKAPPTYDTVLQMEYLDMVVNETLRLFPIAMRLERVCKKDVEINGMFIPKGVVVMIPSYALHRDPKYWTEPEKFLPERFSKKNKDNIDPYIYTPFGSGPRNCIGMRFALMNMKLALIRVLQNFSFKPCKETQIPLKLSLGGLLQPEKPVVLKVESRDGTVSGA
Sequence of Ubiquitin carboxyl-terminal hydrolase 1 (Homo sapiens) (O94782 whole entry, looked up): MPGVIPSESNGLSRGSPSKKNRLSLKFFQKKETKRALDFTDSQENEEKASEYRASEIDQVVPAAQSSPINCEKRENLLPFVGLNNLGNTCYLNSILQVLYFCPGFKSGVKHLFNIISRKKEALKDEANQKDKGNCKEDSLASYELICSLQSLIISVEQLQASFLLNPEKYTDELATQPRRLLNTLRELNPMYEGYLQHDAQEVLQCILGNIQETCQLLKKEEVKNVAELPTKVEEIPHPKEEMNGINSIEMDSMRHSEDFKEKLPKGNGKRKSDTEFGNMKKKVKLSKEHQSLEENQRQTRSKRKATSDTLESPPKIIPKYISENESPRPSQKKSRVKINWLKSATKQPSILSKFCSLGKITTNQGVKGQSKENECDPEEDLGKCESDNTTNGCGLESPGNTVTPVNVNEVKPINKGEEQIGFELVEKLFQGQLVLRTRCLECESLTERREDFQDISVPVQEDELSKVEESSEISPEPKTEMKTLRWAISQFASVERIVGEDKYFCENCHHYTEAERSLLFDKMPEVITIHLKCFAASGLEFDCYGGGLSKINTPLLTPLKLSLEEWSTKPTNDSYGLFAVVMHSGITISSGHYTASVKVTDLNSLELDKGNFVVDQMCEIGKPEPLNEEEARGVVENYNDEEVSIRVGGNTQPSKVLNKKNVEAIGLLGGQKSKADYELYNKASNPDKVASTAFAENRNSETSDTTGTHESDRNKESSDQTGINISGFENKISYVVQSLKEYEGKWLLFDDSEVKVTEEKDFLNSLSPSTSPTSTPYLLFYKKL

Question: Which results are given for `COc1ccc(C(=O)c2ccccc2)c(O)c1O`?
Answer: Potency [1]: inactive; Potency [2]: inactive; Potency [3]: inactive; activity change, negative = inhibition [4]: 1.94% (inactive); max response [4, 6]: -24.4%; max response [4, 7]: -18%; Potency [5]: inactive

Question: With `CC(C)CCCC(C)C1CCC2C3CC=C4CC(O)CC[C@@]4(C)C3CC[C@@]12C` (some centres undefined) as the molecule, how does the Potency [1] read?
Answer: inactive

Question: And the Potency [2]?
Answer: inactive

Question: And the Potency [3]?
Answer: inactive

Question: And the activity change, negative = inhibition [4]?
Answer: 2.88% (inactive)

Question: What about the max response [4, 6] of the same molecule?
Answer: -11.4%

Question: And the max response [4, 7]?
Answer: -8.92%

Question: And the Potency [5]?
Answer: inactive

Question: Which results are given for `CC(CCC(=O)O)C1CCC2C3CC[C@@H]4CCCC[C@@]4(C)C3CC[C@@]12C` (some centres undefined)?
Answer: Potency [1]: inactive; Potency [2]: inactive; Potency [3]: inactive; activity change, negative = inhibition [4]: 2.19% (inactive); max response [4, 6]: 13.8%; max response [4, 7]: 19%; Potency [5]: inactive

Question: What does the source list for `CC(=O)OCC1OC(n2cnc3c(=O)[nH]cnc32)C(OC(C)=O)C1OC(C)=O` (centres undefined)?
Answer: Potency [1]: inactive; Potency [2]: inactive; Potency [3]: inactive; activity change, negative = inhibition [4]: 3.9% (inactive); max response [4, 6]: 9.07%; max response [4, 7]: 13.2%; Potency [5]: inactive

Question: For `CC1(O)CC2C(CC1O)C2(C)C` (centres undefined), which Potency [1] is on record?
Answer: inactive

Question: What about the Potency [2] of the same molecule?
Answer: inactive

Question: And the Potency [3]?
Answer: inactive

Question: And the activity change, negative = inhibition [4]?
Answer: 2.85% (inactive)

Question: What about the max response [4, 6] of the same molecule?
Answer: -5.99%

Question: And the max response [4, 7]?
Answer: -2.1%

Question: And the Potency [5]?
Answer: inactive

Question: With `Nc1ncnc2[nH]c(=O)[nH]c12` as the molecule, how does the Potency [1] read?
Answer: inactive

Question: What about the Potency [2] of the same molecule?
Answer: inactive

Question: What about the Potency [3] of the same molecule?
Answer: inactive

Question: And the activity change, negative = inhibition [4]?
Answer: 4.6% (inactive)

Question: What about the max response [4, 6] of the same molecule?
Answer: 1.75%

Question: And the max response [4, 7]?
Answer: 6.43%

Question: And the Potency [5]?
Answer: inactive

Question: Which Potency [1] does the source give for `CCC(C(=O)O)c1ccccc1` (centres undefined) here?
Answer: inactive

Question: What about the Potency [2] of the same molecule?
Answer: inactive

Question: And the Potency [3]?
Answer: inactive

Question: And the activity change, negative = inhibition [4]?
Answer: 0.321% (inactive)

Question: What about the max response [4, 6] of the same molecule?
Answer: 8.63%

Question: What about the max response [4, 7] of the same molecule?
Answer: 10.3%

Question: And the Potency [5]?
Answer: inactive

Question: With `COc1cccc2c1CCC1=CC(=O)CC[C@@]12C` as the molecule, how does the Potency [1] read?
Answer: inactive

Question: What about the Potency [2] of the same molecule?
Answer: inactive

Question: What about the Potency [3] of the same molecule?
Answer: inactive

Question: And the activity change, negative = inhibition [4]?
Answer: 11.4% (inactive)

Question: What about the max response [4, 6] of the same molecule?
Answer: 2.03%

Question: What about the max response [4, 7] of the same molecule?
Answer: 15.6%

Question: What about the Potency [5] of the same molecule?
Answer: inactive

Question: With `COc1ccc2c(c1)O[C@@H]1c3ccc(OC)cc3OCC21` (some centres undefined) as the molecule, how does the Potency [1] read?
Answer: inactive

Question: What about the Potency [2] of the same molecule?
Answer: inactive

Question: What about the Potency [3] of the same molecule?
Answer: inactive

Question: And the activity change, negative = inhibition [4]?
Answer: 3.42% (inactive)

Question: And the max response [4, 6]?
Answer: 4.03%

Question: What about the max response [4, 7] of the same molecule?
Answer: 9.6%

Question: And the Potency [5]?
Answer: inactive

Question: Which Potency [1] does the source give for `CC(=O)OC1CC[C@@]2(C)C(CC[C@@]3(C)C2CC=C2C4CC(C)(C)CC[C@]4(C(=O)O)CC[C@@]23C)C1(C)C` (some centres undefined) here?
Answer: inactive

Question: What about the Potency [2] of the same molecule?
Answer: inactive

Question: And the Potency [3]?
Answer: inactive

Question: And the activity change, negative = inhibition [4]?
Answer: 9.65% (inactive)

Question: And the max response [4, 6]?
Answer: 12.5%

Question: What about the max response [4, 7] of the same molecule?
Answer: 29%

Question: What about the Potency [5] of the same molecule?
Answer: inactive

Question: With `CC(CCC(=O)O)C1CCC2C3CC(O)[C@@H]4CC(O)CC[C@]4(C)C3CC[C@@]12C` (some centres undefined) as the molecule, how does the Potency [1] read?
Answer: inactive

Question: And the Potency [2]?
Answer: inactive

Question: And the Potency [3]?
Answer: inactive

Question: What about the activity change, negative = inhibition [4] of the same molecule?
Answer: 6.93% (inactive)

Question: What about the max response [4, 6] of the same molecule?
Answer: 12.9%

Question: And the max response [4, 7]?
Answer: 20.4%

Question: And the Potency [5]?
Answer: inactive

Question: Which results are given for `CC1CC[C@@]2(OC1)OC1CC3C4CC[C@H]5CC(O)CC[C@@]5(C)C4CC[C@]3(C)C1C2C` (some centres undefined)?
Answer: Potency [1]: inactive; Potency [2]: inactive; Potency [3]: inactive; activity change, negative = inhibition [4]: 2.03% (inactive); max response [4, 6]: 27.2%; max response [4, 7]: 29.7%; Potency [5]: inactive

Question: Which results are given for `C=C(C)C1Cc2c(ccc(C(=O)O)c2O)O1` (centres undefined)?
Answer: Potency [1]: inactive; Potency [2]: inactive; Potency [3]: inactive; activity change, negative = inhibition [4]: 5.26% (inactive); max response [4, 6]: 17%; max response [4, 7]: 23.8%; Potency [5]: inactive

Question: Which results are given for `COc1cc2c(cc1O)C(Cc1ccc(O)cc1)[N+](C)(C)CC2` (centres undefined)?
Answer: Potency [1]: inactive; Potency [2]: inactive; Potency [3]: inactive; activity change, negative = inhibition [4]: 12.6% (inactive); max response [4, 6]: 6.75%; max response [4, 7]: 22.8%; Potency [5]: inactive

Question: For `O=c1[nH]cnc2c1nc(Cl)n2C1OC(CO)C(O)C1O` (centres undefined), which Potency [1] is on record?
Answer: inactive

Question: What about the Potency [2] of the same molecule?
Answer: inactive

Question: What about the Potency [3] of the same molecule?
Answer: inactive

Question: And the activity change, negative = inhibition [4]?
Answer: 3.67% (inactive)

Question: What about the max response [4, 6] of the same molecule?
Answer: 5.38%

Question: What about the max response [4, 7] of the same molecule?
Answer: 10.4%

Question: What about the Potency [5] of the same molecule?
Answer: inactive

Question: With `CC1=C(/C=C/C(C)=C/C=C/C(C)=C/C=C/C=C(C)/C=C/C=C(C)/C=C/C2=C(C)C(=O)C(O)CC2(C)C)C(C)(C)CC(O)C1=O` (centres undefined) as the molecule, how does the Potency [1] read?
Answer: inactive

Question: And the Potency [2]?
Answer: inactive

Question: What about the Potency [3] of the same molecule?
Answer: inactive

Question: And the activity change, negative = inhibition [4]?
Answer: 2.55% (inactive)

Question: And the max response [4, 6]?
Answer: 25.7%

Question: What about the max response [4, 7] of the same molecule?
Answer: 27.4%

Question: What about the Potency [5] of the same molecule?
Answer: inactive

Question: With `Nc1ncnc2c1nc(Cl)n2C1OC(CO)C(O)C1O` (centres undefined) as the molecule, how does the Potency [1] read?
Answer: inactive

Question: And the Potency [2]?
Answer: inactive

Question: And the Potency [3]?
Answer: inactive

Question: What about the activity change, negative = inhibition [4] of the same molecule?
Answer: 3.24% (inactive)

Question: And the max response [4, 6]?
Answer: 5.55%

Question: And the max response [4, 7]?
Answer: 12.1%

Question: And the Potency [5]?
Answer: inactive

Question: For `CC(=O)OC/C=C(\C)CC/C=C(\C)CC/C=C(\C)CC/C=C(\C)CC/C=C(\C)CC/C=C(\C)CC/C=C(\C)CC/C=C(\C)CCC=C(C)C`, which Potency [1] is on record?
Answer: inactive

Question: What about the Potency [2] of the same molecule?
Answer: inactive

Question: What about the Potency [3] of the same molecule?
Answer: inactive

Question: What about the activity change, negative = inhibition [4] of the same molecule?
Answer: 1.76% (inactive)

Question: And the max response [4, 6]?
Answer: 7.11%

Question: What about the max response [4, 7] of the same molecule?
Answer: 8.78%

Question: What about the Potency [5] of the same molecule?
Answer: inactive

Question: For `CCCCCC1C(=O)CCC1CC(=O)O` (centres undefined), which Potency [1] is on record?
Answer: inactive

Question: And the Potency [2]?
Answer: inactive

Question: What about the Potency [3] of the same molecule?
Answer: inactive

Question: And the activity change, negative = inhibition [4]?
Answer: 5.46% (inactive)

Question: And the max response [4, 6]?
Answer: 21.6%

Question: And the max response [4, 7]?
Answer: 28.3%

Question: What about the Potency [5] of the same molecule?
Answer: inactive

Question: With `CC1(C)CC2C1CC[C@]1(C)CCC3C(C(=O)O)CC(=O)O[C@]32C1` (some centres undefined) as the molecule, how does the Potency [1] read?
Answer: inactive

Question: What about the Potency [2] of the same molecule?
Answer: inactive

Question: What about the Potency [3] of the same molecule?
Answer: inactive

Question: What about the activity change, negative = inhibition [4] of the same molecule?
Answer: 3.56% (inactive)

Question: What about the max response [4, 6] of the same molecule?
Answer: 4.93%

Question: What about the max response [4, 7] of the same molecule?
Answer: 10.6%

Question: What about the Potency [5] of the same molecule?
Answer: inactive

Question: Which Potency [1] does the source give for `O=C(O)c1cc2cc(Cl)ccc2[nH]1` here?
Answer: inactive

Question: And the Potency [2]?
Answer: inactive

Question: What about the Potency [3] of the same molecule?
Answer: inactive

Question: What about the activity change, negative = inhibition [4] of the same molecule?
Answer: 4.59% (inactive)

Question: And the max response [4, 6]?
Answer: 19.5%

Question: And the max response [4, 7]?
Answer: 25.3%

Question: And the Potency [5]?
Answer: inactive

Question: Which results are given for `CC(=O)OC1CC[C@]2(C)C(=CCC3C4CCC(C(C)CCCC(C)C)[C@]4(C)CCC32)C1` (some centres undefined)?
Answer: Potency [1]: inactive; Potency [2]: inactive; Potency [3]: inactive; activity change, negative = inhibition [4]: 5.26% (inactive); max response [4, 6]: 9.32%; max response [4, 7]: 13.2%; Potency [5]: inactive
